This passage reports PBM binding z-score results from the supplement of paper PMC6555819.

Common to all, as to test: PBM binding z-score (relative to random genomic background probes); higher = stronger binding; sequences stand for … in GC…GCGATTGACAGCGTAGAATGAAGG
Test [1] deals with RARb homodimer (NR concentration 270 nM). The method, boiled down: (§1)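 Each nuclear receptor dimer, without ligand, was incubated for 1 h on custom Agilent 4×180K protein-binding microarrays. Binding was detected with antibodies against each partner (one per run), and scanned fluorescence was regression-normalized. The binding z-scores are referenced to random human genomic background probes.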

Test [2] relates to RARg:RXRa (NR concentration 270 nM, RXRa partner concentration 90 nM). The method, boiled down: as §1
Test [3] deals with RARg homodimer (NR concentration 270 nM). The method, boiled down:
as §1

The test system of test [4] is RXRa DBDmut IVT, anti-RXR (DBD mutation: RXRa K156A/R161A, NR concentration 90 nM). In short, it runs like this:
as §1

For test [5], the system named is RXRa homodimer (NR concentration 180 nM). The method, boiled down: as §1
Test [6] concerns THRa:RXRa (NR concentration 90 nM, RXRa partner concentration 90 nM). The method, boiled down:
as §1

The test system of test [7] is THRa homodimer (NR concentration 90 nM). In short, it runs like this: as §1
The subject of test [8] is VDR homodimer (NR concentration 270 nM). The method, boiled down: as §1

Consider TCTAGTTGGTCACGGCGGTCACACACGACGGGTA, for which the PBM binding z-score was found to be 2.92 in test [1]; 2.1 in test [2]; 2.76 in test [3]; 0.889 in test [4]; 1.34 in test [5]; 0.79 in test [6]. Moreover, the PBM binding z-score in test [7] was found to be 0.372; in test [8], 0.652.
Take ATCTCTAGGTAAAACTTCAGTGAATCCCGAGGAT: the PBM binding z-score in test [1] was -0.785; in test [2], 0.396; in test [3], 0.43; in test [4], -0.375; in test [5], 0.101; in test [6], 0.283. The figures for the PBM binding z-score in test [7] and in test [8] were -0.319 and -0.455, respectively.
Take TCTTGTAGATCAAGCAGGTTCAGAAAGCCTGAGT: the PBM binding z-score was -0.055 in test [1]; -0.213 in test [2]; -0.414 in test [3]; 0.872 in test [4]; 0.0665 in test [5]; 0.613 in test [6]. Further, the PBM binding z-score in test [7] was -0.659; in test [8] it was 2.13.
As to GCTGCTAGGTAAACTGATGGTCAGCTAAAGCTCG, the PBM binding z-score in test [1] is -0.0474; in test [2], -0.174; in test [3] it was -0.241; in test [4] it was -0.0334; in test [5], -0.342; in test [6], -0.142. Also, the PBM binding z-score was -0.754 in test [7] and -0.973 in test [8].
As to CCTAGCAGGCCAATCTTGGTCACTCAAGGCTTGA, the PBM binding z-score in test [1] is 0.0668; in test [2], -0.196; in test [3] it was 0.118; in test [4], -0.0196; in test [5], -0.417; in test [6], 0.909. Further, the PBM binding z-score in test [7] was -0.83; in test [8] it was -0.655.
With GCGACTGGGGCATCAGCAGGTAACCATAACTTAA, the PBM binding z-score in test [1] was 0.543; in test [2], 0.292; in test [3] it was 0.296; in test [4], 0.0904; in test [5], 0.119; in test [6], 0.856. Further, the figures for the PBM binding z-score in test [7] and in test [8] were 0.168 and -0.668, respectively.
With AGAACCAGGGCACGCTGAGTTGATAGCAGAGTAG, the PBM binding z-score in test [1] was 0.548; in test [2] it was 0.797; in test [3] it was 1.19; in test [4], -0.0403; in test [5], 0.657; in test [6], 0.883. The figures for the PBM binding z-score in test [7] and in test [8] were -0.00671 and 0.466, respectively.
